Data reported in the supplement of paper PMC10811239.

The molecules below were run on LEGO organoid PTN (PTEN-/-; TP53-/-; NF1-/-) (assay: bioluminescence (viable cell) signal fold change after vs before treatment, normalised to DMSO (ratio); higher = more tumour cell growth / less inhibition). Conditions: 10 µM; treatment time 6 days.
Experimental: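 Luc2-labelled iPSC-derived glioblastoma-like organoids (LEGOs, genotypes PT = PTEN-/-;TP53-/-, PTCC = plus CDKN2A/B-/-, PTN = plus NF1-/-) were treated with 10 uM drug for 6 days (applied every other day) at 37 C. Bioluminescence imaging was done before treatment and 2 days after the last dose. BLI signals were normalised to the DMSO control on the same day and then to the pre-treatment signal (N=3).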

Structure (SMILES)	bioluminescence
C[C@@H]1O[C@]2(CS1)CN1CCC2CC1.C[C@@H]1O[C@]2(CS1)CN1CCC2CC1.Cl.Cl.O [Cevimeline hydrochloride hemihydrate]	0.522
CC[C@]1(O)C[C@H]2C[N@](CCc3c([nH]c4ccccc34)[C@@](C(=O)OC)(c3cc4c(cc3OC)N(C=O)[C@H]3[C@@](O)(C(=O)OC)[C@H](OC(C)=O)[C@]5(CC)C=CCN6CC[C@]43[C@@H]65)C2)C1.O=S(=O)(O)O [Vincristine sulfate]	0.8
Oc1c(I)cc(Cl)c2cccnc12 [Clioquinol]	2.47
CC1=NN(c2ccccc2)C(=O)C1 [Edaravone]	1.12
Cl.CNCC\C=C1\c2ccccc2CCc2ccccc12 [Nortriptyline hydrochloride]	0.835
O=C1[N-]C(=O)C(c2ccccc2)(c2ccccc2)N1.[Na+] [Phenytoin sodium]	0.866
O=C1NC(=O)C(c2ccccc2)(c2ccccc2)N1 [Phenytoin]	1.39
Cc1cn(-c2cc(NC(=O)c3ccc(C)c(Nc4nccc(-c5cccnc5)n4)c3)cc(C(F)(F)F)c2)cn1 [Nilotinib]	3.9
Nc1nc2ccc(OC(F)(F)F)cc2s1 [Riluzole]	1.01
CC(C)(C)c1cc(C(C)(C)C)c(NC(=O)c2c[nH]c3ccccc3c2=O)cc1O [Ivacaftor]	0.603
CCc1c2c(nc3ccc(OC(=O)N4CCC(N5CCCCC5)CC4)cc13)-c1cc3c(c(=O)n1C2)COC(=O)[C@]3(O)CC [Irinotecan]	0.884
CCN(CC)CCNC(=O)c1c(C)[nH]c(/C=C2\C(=O)Nc3ccc(F)cc32)c1C [Sunitinib]	0.687
C[C@@H](O[C@H]1OCCN(Cc2nc(=O)[nH][nH]2)[C@H]1c1ccc(F)cc1)c1cc(C(F)(F)F)cc(C(F)(F)F)c1 [Aprepitant]	1.21
CCCNS(=O)(=O)Nc1ncnc(OCCOc2ncc(Br)cn2)c1-c1ccc(Br)cc1 [Macitentan]	0.938
C[N+](C)(C)CCO.[Cl-] [Choline chloride]	2.09
CC(C)(S)[C@@H](N)C(=O)O [d-penicillamin]	1.11
CC[C@@H]1/C=C(\C)C[C@H](C)C[C@H](OC)[C@H]2O[C@@](O)(C(=O)C(=O)N3CCCC[C@H]3C(=O)O[C@H](/C(C)=C/[C@@H]3CC[C@H](Cl)[C@H](OC)C3)[C@H](C)[C@@H](O)CC1=O)[C@H](C)C[C@@H]2OC [Pimecrolimus]	0.347
C[C@@H]1O[C@@H]1P(=O)(O)O.NC(CO)(CO)CO [Fosfomycin Tromethamine]	0.813
COCCOC(=O)C1=C(C)NC(C)=C(C(=O)OC(C)C)C1c1cccc([N+](=O)[O-])c1 (stereo unspecified) [Nimodipine]	1.19
CNCCC(Oc1ccc(C(F)(F)F)cc1)c1ccccc1.Cl (stereo unspecified) [Fluoxetine hydrochloride]	0.924
CN1C(C(=O)Nc2ccccn2)=C(O)c2ccccc2S1(=O)=O [Piroxicam]	1.14
O.O.O.O.[Li][O]C(=O)CC(O)(CC(=O)[O][Li])C(=O)[O][Li] [Lithium citrate tetrahydrate]	1.25
CN=C(NC#N)NCCSCc1nc[nH]c1C [Cimetidine]	1.65
CN(Cc1cnc2nc(N)nc(N)c2n1)c1ccc(C(=O)N[C@@H](CCC(=O)O)C(=O)O)cc1 [Methotrexate]	0.813
FC(F)(F)C(Cl)Br (stereo unspecified) [Anestan]	1.3
Cl.Nc1c2c(nc3ccccc13)CCCC2.O [Tacrine hydrochloride hydrate]	1.22
